About 11,000 (3.1%) of roughly 360,000 compounds were called active. Cut-off read from the data, not from the text of the source: active = activity change below about -30%; inactive = the rest. The full list was thinned out, with actives kept by preference.
% is set by controls: 0 for no effect and ±100 for the full control effect.

In the assay the target is D(1A) dopamine receptor (Homo sapiens) (UniProt P21728). Briefly: Antagonist of Human D 1 Dopamine Receptor: qHTS. The settings on record: HEK293 TREx D1 cells, calcium flux, dopamine EC80; at 10 µM; active compounds read low. Summed up: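 Tetracycline-induced HEK293 Trex D1 cells, force-coupled to calcium, dye-loaded; compounds added and read 180 s, then EC80 dopamine added and calcium flux tracked kinetically another 180 s.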
Chain of D(1A) dopamine receptor (Homo sapiens) (P21728 whole entry, looked up): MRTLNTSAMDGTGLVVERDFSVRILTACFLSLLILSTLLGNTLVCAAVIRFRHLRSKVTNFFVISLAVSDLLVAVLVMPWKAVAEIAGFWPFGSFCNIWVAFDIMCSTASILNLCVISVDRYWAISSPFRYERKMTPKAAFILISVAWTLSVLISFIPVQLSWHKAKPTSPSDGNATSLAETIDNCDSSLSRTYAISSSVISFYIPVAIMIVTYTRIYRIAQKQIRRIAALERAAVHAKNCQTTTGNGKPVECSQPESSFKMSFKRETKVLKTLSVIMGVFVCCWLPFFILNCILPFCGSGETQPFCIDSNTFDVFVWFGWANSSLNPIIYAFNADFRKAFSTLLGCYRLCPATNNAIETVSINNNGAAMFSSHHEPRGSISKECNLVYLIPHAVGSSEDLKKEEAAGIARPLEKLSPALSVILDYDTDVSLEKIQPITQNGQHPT
For the compound `C/C=C/C(=O)OCc1csc(CC(=O)Nc2ccccc2C)n1`, the activity change, negative = inhibition is -6.19% (inactive).

As for `Cc1ccc(C2c3[nH]c4ccccc4c3CCN2C(=O)c2cccc(C)c2)cc1` (stereo not given), the activity change, negative = inhibition was -0.549% (inactive).

For `COc1ccc(C(=O)Nc2ccnn2C2CCN(Cc3ccncc3)CC2)cc1`, the activity change, negative = inhibition was -37.3% (active).

Turning to `CCSc1ncc(Cl)c(C(=O)Nc2c(C(=O)c3ccccc3)oc3ccccc23)n1`, the activity change, negative = inhibition was -6.04% (inactive).

In the case of `Cn1ccnc1SCC(=O)Nc1ccc2c(c1)OCCO2`, the activity change, negative = inhibition was 7.91% (inactive).

For `COc1cccc(NC(=O)CN(C)C(=O)c2ccccc2CCc2ccccc2)c1`, the activity change, negative = inhibition is 3.89% (inactive).

In the case of `CCOC(=O)c1ccc(NC(=O)CCS(=O)(=O)c2ccc(C)cc2)cc1`, the activity change, negative = inhibition is 2.9% (inactive).

With `COc1cc(CCC(=O)N2CCN(c3ccccc3Cl)CC2)cc(OC)c1OC`, the activity change, negative = inhibition is -35% (active).

Regarding `Cc1ccc(Nc2c(-c3ccc(N(C)C)cc3)nc3nc[nH]n23)cc1`, the activity change, negative = inhibition is 1.41% (inactive).

For the compound `O=C(Nc1ccc(Cl)cc1)OCc1cc(-c2ccccc2)on1`, the activity change, negative = inhibition is -17% (inactive).

Consider `CCc1ccccc1N(C)C(=O)C1CCCN(c2ncnc3onc(-c4ccc(F)cc4)c23)C1` (stereo not given), for which the activity change, negative = inhibition was -2.86% (inactive).

Turning to `COc1cccc(-c2nc(CS(=O)(=O)CC(=O)N3CCN(c4cc(C)ccc4C)CC3)c(C)o2)c1`, the activity change, negative = inhibition is -16.9% (inactive).

Take `COc1ccc(OC)c(NC(=O)/C=C/c2ccc(C)o2)c1`: the activity change, negative = inhibition was -17.2% (inactive).

On to `CCCCNC(=O)c1onc(CSc2cccc(OC)c2)c1C(=O)O`, for which the activity change, negative = inhibition was -73.2% (active).

For the compound `CCN1CCN(Cc2c(O)ccc3oc(C)c(C(=O)Nc4ccc(C)cc4C)c23)CC1`, the activity change, negative = inhibition is 7.06% (inactive).

With `Cc1ccc(C(=O)Cn2cccn2)cc1`, the activity change, negative = inhibition was -6.01% (inactive).

With `CCCn1c2ccccc2c2cnn(CC(=O)N3CCCC(C(=O)OCC)C3)c(=O)c21` (stereo not given), the activity change, negative = inhibition was 13.4% (inactive).

Regarding `CCCCOc1ccc(NC(=O)c2cc3c(n(-c4ccc(Cl)cc4)c2=O)CCCC3=O)cc1`, the activity change, negative = inhibition is 1.15% (inactive).

As to `Cc1cn(C)c(CC(=O)NCc2ccccc2)c1C(=O)O`, the activity change, negative = inhibition is 0.691% (inactive).

Turning to `CN(C)CCCn1c(SCc2ccc(Cl)cc2)nnc1-c1ccncc1`, the activity change, negative = inhibition is 10.2% (inactive).

In the case of `COc1cc(C(=O)NCc2ccc3c(c2)cc(C)n3C)cc(OC)c1OC`, the activity change, negative = inhibition was -1.99% (inactive).

As for `CCCCc1ccc(S(N)(=O)=O)cc1`, the activity change, negative = inhibition is -32.1% (active).

For the compound `CCN(CC)S(=O)(=O)c1nnc(NC(=O)COc2ccccc2Cl)s1`, the activity change, negative = inhibition is 1.29% (inactive).

Regarding `COc1ccc(C)cc1NC(=O)CCc1c(C)nn(-c2ccc(N3CCOCC3)nn2)c1C`, the activity change, negative = inhibition was -25.9% (inactive).

On to `CCCCCCCCCCCC(=O)O`, for which the activity change, negative = inhibition is -4.71% (inactive).

As to `COc1cccc(NC(=O)N(Cc2cn(C)c3ccccc23)C2CCCCCC2)c1`, the activity change, negative = inhibition is 17.7% (inactive).

Turning to `CC1Cc2ccccc2N1C(=O)CSc1nnc(C2CC2)n1C` (stereo not given), the activity change, negative = inhibition is -45.3% (active).

For `Brc1cccc(-c2nnc3n2CCC3)c1`, the activity change, negative = inhibition was 4.2% (inactive).

With `COc1ccccc1CNC(=O)CS(=O)(=O)c1cccc2nsnc12`, the activity change, negative = inhibition is 13.8% (inactive).

`CCN(c1ccccc1)S(=O)(=O)c1cccc(C(=O)NCc2ccccc2CN2CCOCC2)c1`: the activity change, negative = inhibition was -31.4% (active).

For the compound `CC(C)(C)C(=O)/C(C#N)=C/c1ccc(O)cc1`, the activity change, negative = inhibition is -33.6% (active).

In the case of `CN(CC(=O)Nc1ccc(F)cc1)C(=O)c1ccc(-c2ccc(Cl)cc2)o1`, the activity change, negative = inhibition was -13.8% (inactive).

Take `Cc1ccc(S(=O)(=O)c2nnn3c2nc(N2CCN(c4ccccn4)CC2)c2ccccc23)cc1`: the activity change, negative = inhibition is -20.2% (inactive).

On to `N#CN1CCC(NC(=O)c2ccc(F)cc2)CC1`, for which the activity change, negative = inhibition was -14.9% (inactive).

As to `CCS(=O)(=O)N1CCC(n2c(C)nc3cccnc32)CC1`, the activity change, negative = inhibition was 12.3% (inactive).

As to `Cc1ccsc1C1C(C#N)=C(N)OC2=C1C(=O)CC(C)C2` (stereo not given), the activity change, negative = inhibition is -22.6% (inactive).

As to `CCc1ccc(S(=O)(=O)c2nnn3c2nc(N2CCN(CC)CC2)c2sccc23)cc1`, the activity change, negative = inhibition was 8.88% (inactive).

Turning to `COc1cccc(N2CCN(S(=O)(=O)c3cc(Br)cc4c3N(C(=O)C3CC3)CC4)CC2)c1`, the activity change, negative = inhibition was -4.38% (inactive).

For the compound `OCC1(CCc2ccccc2)CCN(Cc2ccc3nsnc3c2)CC1`, the activity change, negative = inhibition was -86% (active).

Take `CCOC(=O)c1c(NC(C)=O)c2c3c(sc2n1Cc1c(C)cc(C)cc1C)CCCC3`: the activity change, negative = inhibition is 27.5% (inactive).

Take `COc1ccc(Cl)cc1S(=O)(=O)N1CCC(c2ccncc2)CC1`: the activity change, negative = inhibition is 8.07% (inactive).

As to `CC(=O)c1cc(C#N)c(N2CC(C)OC(C)C2)nc1C` (stereo not given), the activity change, negative = inhibition is -0.422% (inactive).

As to `[O-][n+]1onc2c1CCc1[nH]c(-c3ccccc3)nc1-2`, the activity change, negative = inhibition was -44.1% (active).

In the case of `CCOC(=O)C1CCCN(C(=O)c2ccc3c(c2)sc2nc(-c4ccc(CC)cc4)cn23)C1` (stereo not given), the activity change, negative = inhibition was -33% (active).

As to `O=C1/C(=C/c2ccc(F)cc2)SC(=S)N1CCCC(=O)N1CCCCC1CCO` (stereo not given), the activity change, negative = inhibition was -30.8% (active).

`COC(=O)CSc1nnc(NC(=O)CCc2ccccc2)s1`: the activity change, negative = inhibition was 5.96% (inactive).

`O=C(NCc1ccc2c(c1)CCN2C(=O)c1ccccc1)Nc1cc(F)ccc1F`: the activity change, negative = inhibition is 1.84% (inactive).

With `Clc1ccc(CSc2nncn3c2cc2occc23)cc1`, the activity change, negative = inhibition was -0.2% (inactive).

As for `CCOC(=O)C1CCN(C(=O)c2cccc(S(=O)(=O)N(CC)c3ccccc3)c2)CC1`, the activity change, negative = inhibition was -4.11% (inactive).

`Cc1ccc(S(=O)(=O)N(CC(=O)Nc2ccc(Cl)cc2Cl)c2ccccc2C)cc1`: the activity change, negative = inhibition was -14.7% (inactive).

Turning to `COc1ccccc1Cc1nc2ccccc2nc1SCC(=O)N1CCCc2ccccc21`, the activity change, negative = inhibition is -2.97% (inactive).

Consider `Cc1ccc(O)c(NC(=S)NC(=O)COc2ccc(Br)cc2)c1`, for which the activity change, negative = inhibition was -46.3% (active).

With `CNc1ccc(-c2nc(-c3ccccc3C)no2)cc1[N+](=O)[O-]`, the activity change, negative = inhibition is -6.85% (inactive).

Turning to `CN1CCC(OC(=O)COc2ccc(Cl)cc2Cl)CC1`, the activity change, negative = inhibition was -9.08% (inactive).

For the compound `CC(NC(=O)c1cc(Sc2ccc(F)cc2F)nc2ccccc12)c1ccccc1` (stereo not given), the activity change, negative = inhibition is -44.9% (active).

With `CN1CCN(CCNC(=O)Nc2ccc([N+](=O)[O-])cc2)CC1`, the activity change, negative = inhibition was -6.04% (inactive).

Consider `CSc1ncccc1C(=O)NCc1ccccc1Cl`, for which the activity change, negative = inhibition was -34.3% (active).

On to `Cc1ccc(C)n1-c1nnc(N2CCC(C(=O)NCc3ccc(F)cc3)CC2)s1`, for which the activity change, negative = inhibition was 0.798% (inactive).

As for `COc1ccccc1-c1noc(-c2ccc(NCc3ccccc3)c([N+](=O)[O-])c2)n1`, the activity change, negative = inhibition is 4.22% (inactive).

As to `CN(CC1CCCO1)S(=O)(=O)c1ccc(C(=O)Nc2ccc([N+](=O)[O-])cc2)cc1` (stereo not given), the activity change, negative = inhibition was -32.3% (active).

`CC(=O)N1CCCc2ccc(NS(=O)(=O)c3ccc(F)cc3F)cc21`: the activity change, negative = inhibition was 8.04% (inactive).

For `CCOC(=O)CN1C(C(=O)c2ccccc2)=C(OC(=O)C(C)(C)C)c2ccccc2S1(=O)=O`, the activity change, negative = inhibition is -13.9% (inactive).

`CC(C)C12CN3CC(C(C)C)(CN(C1)C3c1ccc(OCc3ccccc3)cc1)C2=O` (stereo not given): the activity change, negative = inhibition was -2.54% (inactive).

Take `COc1ccc(CC(=O)Nc2nnc3n2CCS3)cc1OC`: the activity change, negative = inhibition is 29.1% (inactive).

In the case of `CC(C)c1ccc(N2CCN(C(=O)c3ccccc3NC(=O)/C=C(\C(=O)O)c3ccccc3)CC2)cc1`, the activity change, negative = inhibition was -3.41% (inactive).

Regarding `O=C(CN1CCc2cc3c(cc2C1)OCCCO3)Nc1ccccc1`, the activity change, negative = inhibition was -19.4% (inactive).

As for `CCOc1ccc(-c2nonc2NC(=O)c2oc3ccc(CC)cc3c2C)cc1`, the activity change, negative = inhibition was -6.14% (inactive).

For the compound `CCOc1ccc(NC(=O)c2cc3c(=O)n(Cc4cccs4)ccc3nc2C)cc1`, the activity change, negative = inhibition is 2.95% (inactive).

Consider `CCOC(=O)Cn1c(=O)n(C2CCCCC2)c2nc(-c3cccc(OC)c3)nc(C(N)=O)c21`, for which the activity change, negative = inhibition is 8.07% (inactive).

As to `Cc1ccc(C)c2sc(NC(=O)c3ccc(S(=O)(=O)N4CCCC4)cc3)nc12`, the activity change, negative = inhibition is 5.67% (inactive).

Take `COc1ccc(/C(N)=N/OC(=O)Cc2ccccc2)cc1`: the activity change, negative = inhibition was 3.45% (inactive).

As to `COc1ccc(NC2CC(=O)N(C)C2=O)cc1` (stereo not given), the activity change, negative = inhibition was -35.8% (active).

For the compound `COc1cccc(-c2nc(S(=O)(=O)c3ccc(C)cc3)c(NCc3ccccc3)o2)c1`, the activity change, negative = inhibition was 24.7% (inactive).

Turning to `Cc1ccc(S(=O)(=O)c2nc(NCCCn3ccnc3)sc2Cl)cc1`, the activity change, negative = inhibition was 8.73% (inactive).

Consider `O=C(Nc1cc(C(F)(F)F)ccc1Cl)c1cc2nc(-c3ccc4c(c3)OCO4)cc(C(F)(F)F)n2n1`, for which the activity change, negative = inhibition is 12.4% (inactive).

Regarding `CC1CCN(S(=O)(=O)c2ccc3c(ccn3CCC(=O)NCc3ccc(N(C)C)cc3)c2)CC1`, the activity change, negative = inhibition was -72.7% (active).

`Cc1nc(N2CCN(c3ccccn3)CC2)c2c(C)c(C(=O)Nc3ccc(F)cc3)sc2n1`: the activity change, negative = inhibition was 1.11% (inactive).

With `Cc1cccc(N2CCN(C(=O)CCS(=O)(=O)c3ccc4c(c3)NC(=O)C(C)S4)CC2)c1C` (stereo not given), the activity change, negative = inhibition is -41.4% (active).

`COc1ccc(C(=O)c2oc3ccccc3c2NC(=O)COc2cccc(C)c2)cc1`: the activity change, negative = inhibition was -10.1% (inactive).

Regarding `O=S(=O)(c1ccc(Br)cc1)N1CCC(c2nc3ccccc3[nH]2)CC1`, the activity change, negative = inhibition is -31.8% (active).

Consider `Cc1c(C(=O)NCC2CCCO2)sc2nc(-c3ccccc3)cn12` (stereo not given), for which the activity change, negative = inhibition was 2.03% (inactive).

Consider `c1ccc(-c2cc3c(NCC4COc5ccccc5O4)ncnc3s2)cc1` (stereo not given), for which the activity change, negative = inhibition was -18.9% (inactive).

In the case of `CCOC(=O)c1ccc(NNC(C)=O)c([N+](=O)[O-])c1`, the activity change, negative = inhibition was -8.63% (inactive).

For the compound `CCC(C(=O)OCC(=O)Nc1ccccc1-c1ccccc1)c1ccccc1` (stereo not given), the activity change, negative = inhibition was 5.02% (inactive).

For the compound `CC1CN(CCOc2ccccc2[N+](=O)[O-])CC(C)O1` (stereo not given), the activity change, negative = inhibition is -11.6% (inactive).

For the compound `CC1CCC(NC(=O)CNC(=O)c2ccc3ccccc3c2)CC1` (stereo not given), the activity change, negative = inhibition is -16.3% (inactive).

Turning to `O=C(CN1CCN(Cc2ccc(Cl)cc2)C1=O)NCc1ccc(F)cc1`, the activity change, negative = inhibition is 6.15% (inactive).

For the compound `COc1ccc(NC(=O)N2CCCn3nc(C)cc32)cc1OC`, the activity change, negative = inhibition was -22.3% (inactive).

Consider `O=C(CSc1nc2[nH]ncc2c(=O)[nH]1)Nc1ccc(F)cc1`, for which the activity change, negative = inhibition was -21.9% (inactive).

For the compound `N#Cc1c(C(F)(F)F)cc(-c2ccccc2)nc1SCC(=O)N1CCOCC1`, the activity change, negative = inhibition was 7.61% (inactive).

For the origin of these results see PubChem BioAssay AID504652 (National Center for Advancing Translational Sciences (NCATS), 2011).
